Measured values as given in the supplement of paper PMC6897291.

Tested on: U-2932
Experiment: growth inhibition by drug alone (1 - RLU/untreated control) (fraction); higher = stronger inhibition
Details: 177Lu-lilotomab satetraxetan 0 ug/ml
Method: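 U-2932 ABC-DLBCL cells were pretreated or not for 18 h with 1 ug/ml 177Lu-lilotomab satetraxetan (600 MBq/mg), washed and seeded (3000 cells/well) on 384-well plates pre-printed with the Selleck Cambridge Cancer Compound library. Viability was read by RealTime-Glo luminescence on days 3-6 after seeding. Effect = 1 - RLU/mean RLU of the 48 untreated no-drug control wells per plate; Bliss score = (M-E)/(1-Fa), with E the expected Bliss-additive effect.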

| Structure (SMILES) | growth inhibition by drug alone (10 nM, time (day): 3) | growth inhibition by drug alone (10 nM, time (day): 4) | growth inhibition by drug alone (10 nM, time (day): 5) | growth inhibition by drug alone (10 nM, time (day): 6) | growth inhibition by drug alone (1000 nM, time (day): 3) | growth inhibition by drug alone (1000 nM, time (day): 4) | growth inhibition by drug alone (1000 nM, time (day): 5) | growth inhibition by drug alone (1000 nM, time (day): 6) |
| --- | --- | --- | --- | --- | --- | --- | --- | --- |
| CO[C@H]1C[C@@H]2CC[C@@H](C)[C@@](O)(O2)C(=O)C(=O)N2CCCC[C@H]2C(=O)O[C@H]([C@H](C)C[C@@H]2CC[C@@H](OCCO)[C@H](OC)C2)CC(=O)[C@H](C)/C=C(\C)[C@@H](O)[C@@H](OC)C(=O)[C@H](C)C[C@H](C)/C=C/C=C/C=C/1C [Everolimus (RAD001)] | 0.744 | 0.686 | 0.591 | 0.52 | 0.743 | 0.728 | 0.667 | 0.605 |
| O=c1[nH]cc(F)c(=O)[nH]1 [Adrucil (Fluorouracil)] | 0.0617 | 0.0194 | 0.0184 | -0.211 | 0.0564 | 0.0179 | 0.00587 | -0.153 |
| O=c1cc(N2CCOCC2)oc2c(-c3cccc4c3sc3ccccc34)cccc12 | 0.114 | 0.0778 | -0.0783 | -0.126 | 0.206 | 0.176 | 0.0314 | -0.00386 |
| COc1cc2ncnc(-n3nc(-c4ccccn4)nc3N)c2cc1OC | 0.133 | 0.114 | 0.0839 | 0.0512 | 0.057 | 0.0631 | 0.00213 | -0.164 |
| CCN(CC)C(=S)SSC(=S)N(CC)CC [Disulfiram (Antabuse)] | 0.0412 | 0.0424 | -0.018 | -0.236 | 0.981 | 0.982 | 0.981 | 0.981 |
